Reference: PubChem BioAssay (NCATS)
Results filed as inconclusive are left out. A call without a number means that no potency is given here. Unmarked numbers belong to inactive results. Activity calls are given as the source filed them. The call rests on the fitted dose curve.

Assay: Cytotoxicity counterscreen for inhibitors of SARS-CoV-2 cell entry (AID 1645845); further: nearly all actives have a fitted effect of over 50% in size
Conditions: cell viability (SARS-CoV-2 entry assay cells); series mostly up to 57.1 µM; activity change, negative = cytotoxicity: at the top concentration
From the text: Assay Provider: Wei Zheng, Ph.D.
National Center for Advancing Translational Sciences, National Institute of Health, Rockville, MD.
SARS-CoV-2 spike protein, within the viral envelope, mediates viral attachment and infection of host cells. The SARS-CoV-2 spike protein specifically binds to the host receptor ACE2 (Angiotensin-converting enzyme 2). This interaction promotes endocytosis of the viral particle, additional events lead to viral-host cell membrane fusion and release of the viral contents, allowing viral replication.
While SARS-CoV-2 requires BSL-3 facilities for live virus work, pseudo-typed partices (PP) that incorporate SARS-CoV-2 spike proteins without replication elements could facilitate studies on viral entry mechanisms in a BSL-2 setting. This PP cell entry assay could also enable screening of small molecule compound libraries in BSL-2 setting to identify inhibitors of SARS-CoV-2 cell entry. To eliminate false positive compounds, ATP content cytotoxicity assay was screened in the same cell line.
SEQUENCE No. (e.g., 1, 2, 3, etc.); […] (e.g., Cells, Incubation, Reagent, etc.); VALUE and DESCRIPTION.
1. Cells. Seed 1500 HEK293-ACE2 cells (Expi293F with stable expression of human ACE2) in 2 uL/well media (DMEM, 10% FBS, 1x L-glutamine, 1x Pen/Strep, 1 ug/ml puromycin) in white 1536-well assay plates (Greiner #782073).
2. Incubation. Incubate at 37 C with 5% CO2 overnight (~16 h).
3. Compounds. Dispense 23 nL/well compounds in DMSO via pin transfer.
4. Incubation. Incubate for 1 h at 37C 5% CO2.
5. Reagent. Dispense 2 uL/well of media (DMEM, 10% FBS, 1x L-glutamine, 1x Pen/Strep, 1 ug/ml puromycin).
6. Incubation. Incubate at for 48h at 37C 5% CO2
7. Reagent. Dispense 4 uL/well of ATPLite 1step luminescence assay reagent (PerkinElmer #6016739).
8. Incubation. Incubate for 15 min at room temperature.
9. Detection. Read luminescence signal (Viewlux plate reader, PerkinElmer). Data was normalized with wells containing cells as 100%, and wells without cells (media only control) as 0%.

| Structure (SMILES) | Potency | activity change, negative = cytotoxicity | outcome |
| --- | --- | --- | --- |
| C[C@@H](CN1CC(=O)NC(=O)C1)N1CC(=O)NC(=O)C1 | inactive |  |  |
| O=C(COCCOCCOCC(=O)Nc1c(I)cc(I)c(C(=O)O)c1I)Nc1c(I)cc(I)c(C(=O)O)c1I |  | 0.211% |  |
| CCOc1ccc(NS(=O)(=O)c2ccc(N)cc2)nn1 |  |  | inactive |
| CCCc1nc(C(C)(C)O)c(C(=O)OCc2oc(=O)oc2C)n1Cc1ccc(-c2ccccc2-c2nn[nH]n2)cc1 |  | -1.96% |  |
| CC(CCc1ccc(O)cc1)NCCc1ccc(O)c(O)c1 (stereo not given) |  |  | inactive |
| CCOC(=O)Oc1ccc(CCNC(=O)[C@H](CCSC)NC(C)=O)cc1OC(=O)OCC |  |  | inactive |
| CC(C)Cc1ccc(CC(=O)O)cc1 |  |  | inactive |
| C[C@@H](O)[C@H]1C(=O)N2C(C(=O)O)=C(SCCN=CN)C[C@H]12 |  |  | inactive |
| CC(CN(C)C)C(C)(O)Cc1ccc(Cl)cc1 (stereo not given) |  |  | inactive |
| CC1COc2c(N3CCN(C)CC3)c(F)cc3c(=O)c(C(=O)O)cn1c23 (stereo not given) |  |  | inactive |
| Cc1cc(OI)c(C(C)C)cc1-c1cc(C(C)C)c(OI)cc1C |  |  | inactive |
| COc1cc2c3cc1Oc1cc(ccc1O)C[C@@H]1c4c(cc(OC)c(O)c4Oc4ccc(cc4)C[C@@H]3N(C)CC2)CC[N+]1(C)C |  | -16.3% |  |
| CCCCN(CCCC)CCCOC(=O)c1ccc(N)cc1 |  | -6.71% |  |
| CCCCCCCCCCCCCCCC(=O)OCCC1CCN(CCCN2c3ccccc3Sc3ccc(S(=O)(=O)N(C)C)cc32)CC1 |  |  | inactive |
| N#Cc1ccc2c(c1)N(CCCN1CCC(O)CC1)c1ccccc1S2 |  | -26.9% |  |
| O=C(Cn1ccnc1[N+](=O)[O-])NCc1ccccc1 |  | -8.8% |  |
| CCOC(=O)O[C@]1(C(=O)OCCl)CC[C@H]2[C@@H]3CCC4=CC(=O)C=C[C@]4(C)[C@H]3[C@@H](O)C[C@@]21C | inactive |  |  |
| CC(CSC(=O)c1ccccc1)C(=O)N1C[C@@H](Sc2ccccc2)C[C@H]1C(=O)O (stereo not given in full) |  | 1.86% [at 27.1 µM] |  |
| CC(=O)OCC(=O)[C@@]1(O)[C@H](OC(C)=O)C[C@H]2[C@@H]3CCC4=CC(=O)C=C[C@]4(C)[C@@]3(F)[C@@H](O)C[C@@]21C |  |  | inactive |
| CC(C(=O)O)c1ccc(/C=C2\CCCCC2=O)cc1 (stereo not given) |  | -5.9% |  |

| Structure (SMILES) | Potency | activity change, negative = cytotoxicity | outcome |
| --- | --- | --- | --- |
| CCCc1c2oc(C(=O)O)cc(=O)c2cc2c(=O)cc(C(=O)O)n(CC)c12 |  | 4.32% |  |
| CC(CCc1ccccc1)NCC(O)c1ccc(O)c(C(N)=O)c1 (stereo not given) |  | 3.04% |  |
| CCOC(=O)C1=C(C)NC(C)=C(C(=O)OC)C1c1cccc([N+](=O)[O-])c1 (stereo not given) |  | 4.91% |  |
| CCCCCCCN(CC)CCCC(O)c1ccc(NS(C)(=O)=O)cc1 (stereo not given) | inactive |  |  |
| CCCCCCCC(=O)OCC(COC(=O)CCCCCCC)OC(=O)CCCCCCC |  |  | inactive |
| O=C1OC(c2ccc(O)c(S(=O)(=O)O)c2)(c2ccc(O)c(S(=O)(=O)O)c2)c2c(Br)c(Br)c(Br)c(Br)c21 |  | -3.32% |  |
| CC1CCN(CCCC(=O)c2ccc(F)cc2)CC1 |  | 3.89% |  |
| CC1CC(OC(=O)c2ccccc2O)CC(C)(C)C1 (stereo not given) |  | -5.63% |  |
| O=c1[nH]c(=O)n([C@H]2C[C@H](O)[C@@H](CO)O2)cc1Br |  | -13.3% |  |
| O=C(O)CCCC[C@@H]1SC[C@@H]2NC(=O)N[C@@H]21 |  | 0.607% |  |
| Nc1nc(-c2ccccc2)c(Br)c(=O)[nH]1 |  | -0.567% |  |
| CCCCOCCOC(=O)c1cccnc1 |  | 2.21% |  |
| CN1C[C@@H]2C[C@H]1CN2c1cc2c(cc1F)c(=O)c(C(=O)O)cn2C1CC1 |  | -9.14% [at 27.1 µM] |  |
| O=[N+]([O-])c1cncn1CCN1CCOCC1 |  |  | inactive |
| O=C(O)C(S)C(S)C(=O)O (stereo not given) |  | -1.23% |  |
| OC[C@H]1O[C@@H](n2cnc3c2NC=NC[C@H]3O)C[C@@H]1O | inactive |  |  |
| COP(=S)(OC)Oc1ccc(SC)c(C)c1 |  |  | inactive |
| O=C(O)c1ccccc1S |  |  | inactive |
| CN1C(=O)NC(=O)C(C)(C2=CCCCC2)C1=O (stereo not given) |  |  | inactive |
| Cc1ncc(CO)c(CO)c1O |  |  | inactive |
